Screens: PubChem BioAssay, several laboratories
eIF4E 4G PPI = inhibitors of eIF4E and eIF4G interaction in translation initiation; TR-FRET eIF4E-eIF4GI(517-606) binding, 2 h; inhibition, % at 21.7 µM; 0.37% of 220,000 active;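 active = inhibition above about 30%, limit read from the data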
PABP FP inh = blocks human PABP binding to poly(A) RNA | fluorescence polarization | inhibition, % at 35 µM | 1% of 290,000 active;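 also: calls also rest on retests at 20 µM and on dose response follow-up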
PABP1 MLLE inh = inhibitors of microRNA-mediated deadenylation, human PABP1 MLLE binding; P11940; GST-MLLE / FITC-PAM2 fluorescence polarization; inhibition, % at 20 µM; 0.36% of 360,000 active; in the data active = inhibition above about 35%, passing the limit was not always enough
eIF4H inh = inhibitors of RNA binding by human eIF4H. Q15056. eIF4H fluorescence polarization binding assay. inhibition, % at 35 µM. 0.94% of 290,000 active;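 also: calls also rest on retests at 20 µM and on dose response follow-up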
PERK inh = inhibitors of human PERK kinase. CHO PERK-DD fusion, SEAP luminescence translation reporter. inhibition, % at 5.6 µM. 0.17% of 220,000 active;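 active = inhibition above the mean inhibition of all tested compounds plus 3 SD, set separately per screening campaign, cut at about 2.9% in these data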;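 also: PERK kinase domain activated by AP20187 dimerizer at 100 nM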
Numbers stand for hits; . = inactive; ? = inconclusive; / = no result given; + = active, no number; [ ] = dose if it differs, or a comment. The list is not random: actives were taken first. Their share in the collection is about 1.6%. Unless noted, no rule for the calls is given here.

SMILES	eIF4E 4G PPI	PABP FP inh	PABP1 MLLE inh	eIF4H inh	PERK inh
CC1Cc2ccccc2N1CC(=O)Nc1ccc(N2CCOCC2)cc1 (stereo not drawn)	.	.	.	.	.
Oc1ccc(/C=N/Nc2ccnc3cc(Cl)ccc23)c(O)c1O	/	.	.	67	/
O=C(CSc1ccc(-c2ccco2)nn1)NCCc1ccccc1	.	.	.	.	.
O=C(c1nn2c(C(F)(F)F)cc(-c3ccco3)nc2c1Br)N1CCCc2ccccc21	.	.	.	.	.
C/C(=N\Nc1nc2ccccc2c(=O)n1O)c1ccco1	/	.	.	78.7	/
CCOC(=O)c1ccc(S(=O)(=O)NNC(=O)COc2cccc(C)c2)cc1	.	.	.	.	.
Cc1c(Br)c(C(N)=O)nn1C	.	.	.	.	.
COc1ccc(C2Nc3cccc4cccc(c34)N2)cc1	.	.	.	.	.
Cc1cccc(Cl)c1OCCN1CCCC1	/	.	.	.	/
COc1ccccc1N(CC(=O)NCc1ccco1)S(=O)(=O)c1ccc(C)cc1	/	72.7	.	87.0	/
CC(=O)Nc1ccc(-c2ccccc2)s1	.	45.6	.	.	.
CC(=O)O/N=C/c1c(C)c(C=O)n2ccccc12	.	55	.	.	.
CCCCCc1c2c(cc(O)c1C(=O)O)OC(=O)c1c(cc(OC)cc1C(=O)CCCC)O2	.	25.2	.	.	.
Cc1c2ccccc2nc2c(F)c(NC(C)C)c(F)c(F)c12	.	+	.	82	.
Cc1oc(-c2ccc(Cl)cc2)nc1CN1CCC(C(=O)NCc2ccco2)CC1	64	.	.	.	.
COc1ccc(NC(=S)N2CCN(S(C)(=O)=O)CC2)cc1OC	/	.	.	.	/
COc1ccc(CC(=O)N/N=C/c2ccc(-c3cccc(C(=O)O)c3)o2)cc1OC	.	53	.	81	.
Cc1ccc(C)c(N2CCN(C(=O)C(Cc3ccccc3)n3cccc3)CC2)c1 (stereo not drawn)	67[fluorescence artefact?]	.	.	.	.
Cc1ccccc1NC(=O)CCS(=O)(=O)c1ccc(Br)s1	/	.	.	57.6	/
CC(=O)Nc1ccc(S(=O)(=O)NNC(=O)COc2cccc(C)c2)cc1	33[fluorescence artefact?]	.	.	.	.
O=C(Nc1ccc(O)cc1)c1cccc(Oc2ccc([N+](=O)[O-])cc2)c1	.	.	.	.	.
Cc1n[nH]c(=O)c2c(NC(=O)CSc3ccccc3Cl)oc(C)c12	/	/	.	/	/
O=C(c1ccc(S(=O)(=O)N2CCC(c3nc4ccccc4s3)CC2)cc1)N1CCOCC1	/	.	.	.	/
CC1CCN(C(=O)c2cc(N3C(=O)C4C5CCC(C5)C4C3=O)ccc2Cl)CC1 (stereo not drawn)	.	.	/	.	.
CCc1cc(C(=O)c2ccccc2OC)c(N)s1	.	.	37.4	.	.
SMILES	eIF4E 4G PPI	PABP FP inh	PABP1 MLLE inh	eIF4H inh	PERK inh
O=C(Nc1nc2ccc(SC(F)F)cc2s1)c1ccc2c(c1)S(=O)(=O)c1ccccc1C2=O	.	.	/	.	.
Cc1ccc(NC(=S)NCCN(C2CCCCC2)C2CCCC2)cc1	.	.	.	.	.
O=C(CN1C(=O)/C(=C/c2ccco2)SC1=S)Nc1ccc(O)c(C(=O)O)c1	/	69	.	81	/
COc1ccc(CCN(C)C(=O)/C=C/c2c(Cl)nc3ccccn23)cc1OC	.	.	.	.	.
Cc1sc2ncnc(NCc3cccs3)c2c1C	.	.	.	.	.
O=C(Cc1ccccc1F)c1ccc(O)cc1O	.	.	.	.	.
O=C(O)C1=NN(c2ccccc2)C(=O)C1	.	.	.	.	.
O=C(c1cccc(S(=O)(=O)NCc2ccccc2)c1)N1CCN(c2cccc(C(F)(F)F)c2)CC1	/	55	.	.	/
O=C1C=CC(=Nc2cccc3c2C(=O)c2ccccc2-3)O1	/	/	56.3	/	/
CNC(=O)c1ccc(NC(=O)C2CCN(c3ncnc4sc(C)c(C)c34)CC2)cc1	/	.	.	.	/
O=[N+]([O-])c1ccc(-c2ccc(/C=N/Nc3nc(N4CCCC4)nc(N4CCCC4)n3)o2)cc1	.	.	.	.	.
Cn1nnnc1SCCNCc1cccnc1	.	.	.	.	3.2
COc1ccc(CCNC(=O)C23CN(Cc4ccccc4)CC2C(c2cccc([N+](=O)[O-])c2)=NO3)cc1 (stereo not drawn)	.	.	.	.	.
